From the supplement of paper PMC11732987, “Enantioselective OTUD7B fragment discovery through chemoproteomics screening and high-throughput optimisation” (Communications Chemistry, 2025)

Tests used:
Assay in all cases: log2 ratio of Biotin-Ahx-Ub-VS probe labelling (fragment/DMSO); higher = less target engagement (more negative = stronger competition), active = hit call of the paper (q ≤ 0.05, log2 ratio ≤ -1)
Settings in all cases: compound concentration: 200 uM; treatment time: 3 h
[1] = target: USP34 (UniProt Q70CQ2)
Method in brief: (§1)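 Labelled DUBs from HEK293T lysate were NeutrAvidin-enriched, digested with LysC and trypsin, and run by diaPASEF LC-MS/MS. Before that, each 495 µg sample in Tris/CHAPS/IGEPAL buffer with protease inhibitors was treated in triplicate with fragment at 200 µM or vehicle for 3 h, then with Biotin-Ahx-Ub-VS at 0.5 µM final for 1 h. Values are average log2 ratios of fragment over vehicle by unpaired t-test, based on global-median-normalised Spectronaut label-free quantities from proteins with ≥2 unique peptides.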

[2] = target: T1, USP36 (UniProt Q9P275)
T1 sequence (whole entry): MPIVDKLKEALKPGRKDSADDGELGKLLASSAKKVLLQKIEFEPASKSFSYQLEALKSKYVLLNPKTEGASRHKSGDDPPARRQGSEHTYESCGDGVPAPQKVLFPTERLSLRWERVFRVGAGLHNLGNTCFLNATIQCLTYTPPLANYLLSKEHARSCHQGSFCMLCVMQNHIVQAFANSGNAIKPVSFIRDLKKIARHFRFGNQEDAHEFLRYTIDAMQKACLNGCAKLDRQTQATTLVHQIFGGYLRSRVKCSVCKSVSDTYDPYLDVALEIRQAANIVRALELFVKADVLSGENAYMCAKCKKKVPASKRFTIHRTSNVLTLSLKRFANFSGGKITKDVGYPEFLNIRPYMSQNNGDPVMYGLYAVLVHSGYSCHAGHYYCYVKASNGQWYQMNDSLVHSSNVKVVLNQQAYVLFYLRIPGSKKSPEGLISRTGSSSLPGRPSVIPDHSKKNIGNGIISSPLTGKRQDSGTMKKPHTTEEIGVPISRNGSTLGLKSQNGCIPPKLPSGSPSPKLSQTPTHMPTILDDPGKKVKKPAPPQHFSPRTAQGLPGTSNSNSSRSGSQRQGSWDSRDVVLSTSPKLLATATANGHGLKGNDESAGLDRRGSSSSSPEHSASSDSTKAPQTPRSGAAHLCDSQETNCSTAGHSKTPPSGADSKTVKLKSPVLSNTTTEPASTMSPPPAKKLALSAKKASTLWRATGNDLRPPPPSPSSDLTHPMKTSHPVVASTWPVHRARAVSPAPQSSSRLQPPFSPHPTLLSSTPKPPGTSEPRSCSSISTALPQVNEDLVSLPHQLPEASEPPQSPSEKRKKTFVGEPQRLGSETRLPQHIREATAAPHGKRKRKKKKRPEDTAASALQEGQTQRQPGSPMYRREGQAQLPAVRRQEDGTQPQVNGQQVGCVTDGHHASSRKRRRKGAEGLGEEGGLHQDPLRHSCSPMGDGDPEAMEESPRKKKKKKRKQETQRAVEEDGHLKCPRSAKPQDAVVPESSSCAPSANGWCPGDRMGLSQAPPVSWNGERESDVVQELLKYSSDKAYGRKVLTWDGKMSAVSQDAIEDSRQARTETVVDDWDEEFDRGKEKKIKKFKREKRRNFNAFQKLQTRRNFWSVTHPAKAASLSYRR
Method in brief: as §1

[3] = target: T2, USP38 (UniProt Q8NB14)
T2 sequence (whole entry): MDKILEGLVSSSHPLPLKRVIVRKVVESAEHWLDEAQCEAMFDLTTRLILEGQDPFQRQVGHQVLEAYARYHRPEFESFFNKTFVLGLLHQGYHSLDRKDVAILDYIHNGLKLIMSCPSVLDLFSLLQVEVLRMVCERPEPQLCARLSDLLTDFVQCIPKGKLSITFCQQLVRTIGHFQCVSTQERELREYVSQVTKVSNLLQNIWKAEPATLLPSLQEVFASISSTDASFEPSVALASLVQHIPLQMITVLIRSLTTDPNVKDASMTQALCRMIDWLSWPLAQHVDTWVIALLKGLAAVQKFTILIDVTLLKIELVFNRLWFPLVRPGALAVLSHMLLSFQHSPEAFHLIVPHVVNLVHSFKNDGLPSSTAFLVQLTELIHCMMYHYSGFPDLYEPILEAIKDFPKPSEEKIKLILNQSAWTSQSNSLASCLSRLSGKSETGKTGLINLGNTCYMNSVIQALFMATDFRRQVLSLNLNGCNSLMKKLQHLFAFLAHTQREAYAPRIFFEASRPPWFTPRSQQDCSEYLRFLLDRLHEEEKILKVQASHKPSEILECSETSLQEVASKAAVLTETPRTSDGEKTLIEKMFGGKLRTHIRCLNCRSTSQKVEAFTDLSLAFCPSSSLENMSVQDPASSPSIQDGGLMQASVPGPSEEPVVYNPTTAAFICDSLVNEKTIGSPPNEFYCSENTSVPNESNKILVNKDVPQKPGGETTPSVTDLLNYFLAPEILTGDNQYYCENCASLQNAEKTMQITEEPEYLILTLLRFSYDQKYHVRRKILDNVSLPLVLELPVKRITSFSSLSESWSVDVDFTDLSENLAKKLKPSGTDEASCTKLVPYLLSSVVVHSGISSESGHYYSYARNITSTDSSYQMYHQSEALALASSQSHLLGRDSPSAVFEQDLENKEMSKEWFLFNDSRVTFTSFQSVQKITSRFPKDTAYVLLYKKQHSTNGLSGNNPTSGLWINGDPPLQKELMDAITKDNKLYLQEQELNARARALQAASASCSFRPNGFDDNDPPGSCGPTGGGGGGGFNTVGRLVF
Method in brief: as §1

[4] = target: T3, USP39 (UniProt Q53GS9)
T3 sequence (whole entry): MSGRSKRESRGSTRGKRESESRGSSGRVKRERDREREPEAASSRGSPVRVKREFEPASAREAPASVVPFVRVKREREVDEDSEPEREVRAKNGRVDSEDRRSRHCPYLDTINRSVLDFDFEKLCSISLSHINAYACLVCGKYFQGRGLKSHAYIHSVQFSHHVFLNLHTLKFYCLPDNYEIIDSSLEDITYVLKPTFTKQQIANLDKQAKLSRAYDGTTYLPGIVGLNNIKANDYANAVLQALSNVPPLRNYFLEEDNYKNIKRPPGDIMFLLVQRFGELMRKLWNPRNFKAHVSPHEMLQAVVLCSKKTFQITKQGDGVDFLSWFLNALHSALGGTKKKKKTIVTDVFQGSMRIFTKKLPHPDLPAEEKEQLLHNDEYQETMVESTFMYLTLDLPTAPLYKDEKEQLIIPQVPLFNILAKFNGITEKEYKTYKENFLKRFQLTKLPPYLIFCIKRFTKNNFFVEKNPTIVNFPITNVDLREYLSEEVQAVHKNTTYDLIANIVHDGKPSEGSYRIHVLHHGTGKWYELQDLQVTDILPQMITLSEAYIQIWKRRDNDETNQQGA
Method in brief: as §1

[5] = target: T4, USP4 (UniProt Q13107)
T4 sequence (whole entry): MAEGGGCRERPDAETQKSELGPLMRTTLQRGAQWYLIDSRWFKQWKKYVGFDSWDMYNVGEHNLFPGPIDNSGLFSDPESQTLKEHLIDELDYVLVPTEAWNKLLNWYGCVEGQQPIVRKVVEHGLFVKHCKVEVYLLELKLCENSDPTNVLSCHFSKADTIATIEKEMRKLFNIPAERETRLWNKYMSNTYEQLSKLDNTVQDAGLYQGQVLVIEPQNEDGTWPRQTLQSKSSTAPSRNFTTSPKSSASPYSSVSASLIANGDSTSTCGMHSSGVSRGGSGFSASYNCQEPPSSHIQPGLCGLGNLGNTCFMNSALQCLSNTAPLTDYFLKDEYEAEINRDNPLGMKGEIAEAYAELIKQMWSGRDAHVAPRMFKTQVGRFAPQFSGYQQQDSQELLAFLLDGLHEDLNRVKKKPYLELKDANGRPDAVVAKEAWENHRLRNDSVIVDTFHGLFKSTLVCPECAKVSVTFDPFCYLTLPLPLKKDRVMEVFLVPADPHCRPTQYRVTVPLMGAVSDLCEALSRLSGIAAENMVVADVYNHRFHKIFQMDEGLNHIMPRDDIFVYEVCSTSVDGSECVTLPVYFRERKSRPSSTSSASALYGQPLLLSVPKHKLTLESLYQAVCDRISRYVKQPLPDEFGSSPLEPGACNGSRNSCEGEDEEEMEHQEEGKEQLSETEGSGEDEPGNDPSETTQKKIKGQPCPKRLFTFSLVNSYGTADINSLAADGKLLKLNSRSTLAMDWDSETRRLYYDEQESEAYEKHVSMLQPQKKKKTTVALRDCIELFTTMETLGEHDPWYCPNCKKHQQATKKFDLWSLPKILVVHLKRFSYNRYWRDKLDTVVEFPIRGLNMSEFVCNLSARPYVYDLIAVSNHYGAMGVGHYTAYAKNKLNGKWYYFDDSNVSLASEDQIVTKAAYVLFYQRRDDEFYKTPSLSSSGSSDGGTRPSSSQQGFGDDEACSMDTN
Method in brief: as §1

Measured: log2 ratio of Biotin-Ahx-Ub-VS probe labelling

USP34, sequence (Q70CQ2 whole entry, the tested form may be a part): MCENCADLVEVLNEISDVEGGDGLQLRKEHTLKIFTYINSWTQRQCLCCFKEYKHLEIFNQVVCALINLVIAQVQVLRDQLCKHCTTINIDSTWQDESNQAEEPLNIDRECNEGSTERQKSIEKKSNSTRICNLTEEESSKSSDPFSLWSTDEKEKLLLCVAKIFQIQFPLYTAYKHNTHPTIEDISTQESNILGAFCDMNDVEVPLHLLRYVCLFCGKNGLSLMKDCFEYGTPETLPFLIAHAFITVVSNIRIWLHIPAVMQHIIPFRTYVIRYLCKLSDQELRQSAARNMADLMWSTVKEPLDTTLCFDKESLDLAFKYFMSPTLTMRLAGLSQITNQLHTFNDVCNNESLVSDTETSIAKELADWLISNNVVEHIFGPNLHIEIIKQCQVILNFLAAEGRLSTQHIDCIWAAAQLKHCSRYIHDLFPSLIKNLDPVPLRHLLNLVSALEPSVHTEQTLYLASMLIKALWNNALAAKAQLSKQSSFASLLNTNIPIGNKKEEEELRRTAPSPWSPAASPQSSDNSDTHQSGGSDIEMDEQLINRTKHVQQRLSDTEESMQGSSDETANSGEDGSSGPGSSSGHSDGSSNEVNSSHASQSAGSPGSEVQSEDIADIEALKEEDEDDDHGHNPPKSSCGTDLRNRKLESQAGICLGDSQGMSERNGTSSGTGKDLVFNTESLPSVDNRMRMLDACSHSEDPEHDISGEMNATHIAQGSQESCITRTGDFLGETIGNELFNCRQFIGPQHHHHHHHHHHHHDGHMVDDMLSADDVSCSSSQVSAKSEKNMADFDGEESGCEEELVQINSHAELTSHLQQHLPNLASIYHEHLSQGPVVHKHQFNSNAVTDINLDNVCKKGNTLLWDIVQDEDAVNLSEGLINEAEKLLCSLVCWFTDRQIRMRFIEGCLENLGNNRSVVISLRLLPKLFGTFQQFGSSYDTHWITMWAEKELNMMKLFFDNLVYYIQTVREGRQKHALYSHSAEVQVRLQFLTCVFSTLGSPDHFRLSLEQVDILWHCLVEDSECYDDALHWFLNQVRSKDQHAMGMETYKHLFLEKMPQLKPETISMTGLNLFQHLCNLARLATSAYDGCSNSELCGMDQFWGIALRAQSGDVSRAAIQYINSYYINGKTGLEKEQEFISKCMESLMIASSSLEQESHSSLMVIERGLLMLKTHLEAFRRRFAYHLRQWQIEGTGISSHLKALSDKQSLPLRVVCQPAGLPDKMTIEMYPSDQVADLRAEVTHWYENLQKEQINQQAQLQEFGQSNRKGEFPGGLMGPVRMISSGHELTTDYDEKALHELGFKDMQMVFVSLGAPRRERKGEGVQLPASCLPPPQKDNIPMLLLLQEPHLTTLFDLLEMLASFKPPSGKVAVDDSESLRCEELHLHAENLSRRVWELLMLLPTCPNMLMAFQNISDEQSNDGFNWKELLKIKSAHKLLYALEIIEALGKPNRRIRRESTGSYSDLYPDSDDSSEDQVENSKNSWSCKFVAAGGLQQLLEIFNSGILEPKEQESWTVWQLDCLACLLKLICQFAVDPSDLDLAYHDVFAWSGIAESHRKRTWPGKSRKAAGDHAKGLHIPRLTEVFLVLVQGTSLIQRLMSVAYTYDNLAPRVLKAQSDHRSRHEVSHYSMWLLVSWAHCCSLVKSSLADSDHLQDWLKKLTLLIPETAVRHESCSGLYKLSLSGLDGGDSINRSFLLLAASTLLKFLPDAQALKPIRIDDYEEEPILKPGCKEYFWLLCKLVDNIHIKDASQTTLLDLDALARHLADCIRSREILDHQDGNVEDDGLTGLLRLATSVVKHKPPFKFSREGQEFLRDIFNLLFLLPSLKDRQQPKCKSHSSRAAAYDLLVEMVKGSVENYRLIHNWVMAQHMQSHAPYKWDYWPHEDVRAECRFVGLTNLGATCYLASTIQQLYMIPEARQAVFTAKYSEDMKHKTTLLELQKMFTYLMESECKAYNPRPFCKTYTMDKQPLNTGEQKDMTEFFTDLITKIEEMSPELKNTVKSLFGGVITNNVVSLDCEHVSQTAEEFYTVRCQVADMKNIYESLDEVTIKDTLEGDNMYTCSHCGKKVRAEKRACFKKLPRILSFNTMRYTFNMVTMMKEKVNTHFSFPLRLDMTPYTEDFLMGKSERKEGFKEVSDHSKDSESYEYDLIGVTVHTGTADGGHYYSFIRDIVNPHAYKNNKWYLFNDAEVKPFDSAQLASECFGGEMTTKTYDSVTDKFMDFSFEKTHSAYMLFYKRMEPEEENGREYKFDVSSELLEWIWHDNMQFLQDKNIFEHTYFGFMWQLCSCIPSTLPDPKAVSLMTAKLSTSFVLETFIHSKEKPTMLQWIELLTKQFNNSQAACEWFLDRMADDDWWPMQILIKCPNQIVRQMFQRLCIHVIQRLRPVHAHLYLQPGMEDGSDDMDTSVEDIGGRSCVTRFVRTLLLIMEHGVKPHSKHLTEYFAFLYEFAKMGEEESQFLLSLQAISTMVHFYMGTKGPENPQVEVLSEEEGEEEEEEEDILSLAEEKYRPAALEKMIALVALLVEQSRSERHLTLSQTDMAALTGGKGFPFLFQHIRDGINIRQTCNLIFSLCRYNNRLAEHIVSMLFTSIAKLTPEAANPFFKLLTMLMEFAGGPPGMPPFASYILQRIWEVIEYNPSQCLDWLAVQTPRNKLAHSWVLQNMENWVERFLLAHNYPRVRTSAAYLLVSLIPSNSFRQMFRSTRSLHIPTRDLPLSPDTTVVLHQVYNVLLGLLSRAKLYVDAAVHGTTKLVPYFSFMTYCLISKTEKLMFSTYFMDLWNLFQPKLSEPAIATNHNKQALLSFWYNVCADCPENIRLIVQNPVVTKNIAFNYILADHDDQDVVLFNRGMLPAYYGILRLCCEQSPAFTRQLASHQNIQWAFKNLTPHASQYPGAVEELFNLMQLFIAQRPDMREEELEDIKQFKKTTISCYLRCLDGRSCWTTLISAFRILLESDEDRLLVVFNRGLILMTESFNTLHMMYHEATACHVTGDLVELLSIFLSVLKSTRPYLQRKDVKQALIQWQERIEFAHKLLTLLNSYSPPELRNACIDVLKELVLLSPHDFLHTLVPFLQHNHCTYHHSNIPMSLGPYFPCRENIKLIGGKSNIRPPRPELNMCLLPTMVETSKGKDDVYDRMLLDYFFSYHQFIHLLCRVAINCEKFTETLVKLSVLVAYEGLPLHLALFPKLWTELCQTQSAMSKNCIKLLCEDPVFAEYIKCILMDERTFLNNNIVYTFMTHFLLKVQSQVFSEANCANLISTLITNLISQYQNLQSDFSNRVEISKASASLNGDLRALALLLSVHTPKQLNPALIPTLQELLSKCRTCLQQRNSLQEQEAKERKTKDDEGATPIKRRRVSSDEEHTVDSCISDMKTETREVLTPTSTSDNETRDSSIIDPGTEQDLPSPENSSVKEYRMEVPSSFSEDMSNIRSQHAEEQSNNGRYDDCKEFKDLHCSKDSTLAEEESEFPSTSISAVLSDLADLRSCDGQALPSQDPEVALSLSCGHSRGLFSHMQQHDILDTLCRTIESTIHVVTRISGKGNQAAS

Cc1n[nH]c2c1CN(C(=O)CCl)CC2
inactive: [1] -0.404 | [2] -0.284 | [3] -0.715 | [4] 0.183 | [5] -0.888
